# Screening data: PubChem BioAssay, several laboratories
# Shown are actives, neighbours in structure and some others; about 3.1% of the full set was active somewhere.
# PREPL inh = PREPL enzyme inhibitors, primary screen, biochemical, fluorescence polarization; Prolyl endopeptidase-like (Homo sapiens), Q4J6C6; recombinant PREPL, fluorescence polarization activity-based probe; inhibition, % at 5.96 µM; 0.68% of 320,000 active; AID 2751, 2010; in the data active = inhibition above about 43%
# MEKK2wt PB1 HTS = modulators of MEK5 binding to wildtype MEKK2, primary screen, biochemical, multiplex bead flow cytometry, Alexa488-MEK5. Mitogen-activated protein kinase kinase kinase 2 (Homo sapiens), Q9Y2U5. Alexa488-MEK5 binding to MEKK2 WT; actives lie on both sides. binding response (% of control), % at 10 µM. 1.1% of 290,000 active; in the data active = binding response below about 67% or above about 130%; inconclusive = no clear call, values can overlap the other calls; inactive = in between
# ATG4B inh = ATG4B protease inhibitors, primary screen, biochemical, fluorescence, uHTS; Cysteine protease ATG4B (Homo sapiens), Q9Y4P1; ATG4B cleavage of LC3-PLA2, NBD-HPC fluorescence, 1 h; 0.51% of 340,000 active; inhibition, % at 8.33 µM; AID 504462, 2011; in the data active = inhibition above about 40%
# MEKK2 mut-MEK5 = MEK5 binding signal on mutant MEKK2 PB1, primary screen, biochemical, multiplex bead flow cytometry, Alexa488-MEK5; Alexa488-MEK5 binding to MEKK2 mutant; percent response, % at 10 µM; 0.35% of 290,000 active; in the data active = percent response above about 24%, passing the limit was not always enough
# UBC13 polyUb = UBC13 polyubiquitin chain formation inhibitors, primary screen, biochemical, TR-FRET, uHTS. Ubiquitin-conjugating enzyme E2 N (Homo sapiens), P61088. inhibition, % at 20 µM. 0.47% of 330,000 active. AID 485273, 2010; in the data active = inhibition above about 45%, passing the limit was not always enough; inconclusive = no clear call, values can overlap the other calls
# Target sequence (P61088 whole entry, looked up): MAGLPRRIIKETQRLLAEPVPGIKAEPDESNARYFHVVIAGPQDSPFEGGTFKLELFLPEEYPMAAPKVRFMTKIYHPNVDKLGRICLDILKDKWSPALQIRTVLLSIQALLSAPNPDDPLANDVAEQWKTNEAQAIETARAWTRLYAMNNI
# MEKK3 PB1 HTS = modulators of MEKK3-MEK5 PB1 binding, primary screen, biochemical, wildtype MEKK3, multiplex bead flow cytometry, Alexa488-MEK5; bead-based flow cytometry, Alexa488-MEK5 binding to MEKK3; actives lie on both sides; 0 = blocked by unlabeled MEK5, 100 = vehicle; binding response (% of control), % at 10 µM; AID 1529, 2009; Mitogen-activated protein kinase kinase kinase 3 (Homo sapiens), Q99759; 1.4% of 290,000 active;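 active = binding response more than 3 SD above or below the average of its plate-row segment, actives on both sides; inconclusive = wells at one plate position flagged as instrument error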;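 also: Alexa488 bead fluorescence after subtracting the streptavidin-only scavenger bead signal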
# A number is an active result; – = inactive; ? = inconclusive; · = no result shown; [ ] = remark or other dose.
SMILES,PREPL inh,MEKK2wt PB1 HTS,ATG4B inh,MEKK2 mut-MEK5,UBC13 polyUb,MEKK3 PB1 HTS
CSc1cc(SC)ncn1,·,·,–,·,·,·
CCN(CC)CCNC(=O)c1ccc(NC(=O)c2ccc(Cl)c(S(=O)(=O)Nc3ccccc3OC)c2)cc1,·,147,·,–,·,–
Cc1ccc2c(C)c(C(=O)N3CCN(c4ncccn4)CC3)oc2c1C,·,–,–,–,–,–
CCC(C)(C)NC(=O)C1CCN(S(=O)(=O)c2cccs2)CC1,·,296,–,81,–,–
COc1ccc2nccc(C(N)=O)c2c1,–,–,–,–,–,–
CC1CCCN(C(=O)c2ccc(Br)c(S(=O)(=O)N3CCOCC3)c2)C1 (stereo unspecified),–,·,–,·,–,·
O=C(O)C1=CC(=C(c2ccc(O)c(C(=O)O)c2)c2ccc(O)c(C(=O)O)c2)C=CC1=O,80,·,·,·,·,·
CC(=O)NC(c1cc(Cl)c2cccnc2c1O)C(C)C (stereo unspecified),–,·,–,·,–,·
CS(=O)(=O)N(Cc1ccccc1)c1ccc(C(=O)N2CCN(c3cccc(Cl)c3)CC2)cc1,–,–,56,–,–,–
N=c1n(Cc2ccccc2)c2ccccc2n1CC(O)c1ccccc1 (stereo unspecified),43,–,–,–,–,–
CCCc1nnc(SCC(=O)Nc2nc(C)cs2)n1CCOC,–,–,–,–,–,–
Cc1ccc(NC(=O)Cn2nc(C)c(S(=O)(=O)N(C)C)c2C)cc1C,–,–,–,–,–,–
Cc1ccc(/C=C2\SC(=S)N(CCC(=O)NCCCN3CCOCC3)C2=O)cc1,–,–,–,–,–,–
COc1cc(OC)c2c(-c3ccccc3)cc(=O)oc2c1C(CC(=O)N1CCN(c2ccccc2)CC1)c1ccc2c(c1)OCO2 (stereo unspecified),·,145,·,–,·,131
Cc1c(Cc2ccccc2)sc(/N=C/c2c(O)ccc3ccccc23)c1C(N)=O,–,–,51.9,–,–,–
CCCN1CCCc2cc(CN)ccc21,63,–,–,–,–,–
O=S1(=O)N=C(Nc2ccc(N3CCOCC3)cc2)c2ccccc21,–,37,–,–,–,–
CN1C(C(=O)NCc2ccc(OC(F)(F)F)cc2)CC2Cn3c(nc4ccccc43)C21 (stereo unspecified),–,–,–,–,–,–
Cc1c(CN2CCCC(C(=O)Nc3cccc(-n4cccn4)c3)C2)cnn1C (stereo unspecified),–,–,–,–,–,–
COc1cc(/C=N\NC(=O)CNC(=O)C(c2ccccc2)c2ccccc2)ccc1O,–,–,–,–,–,–
CCCCC(=O)Nc1ccc2c(c1)nc(CCN1CCN(C)CC1)n2C,–,–,–,–,–,–
COc1ccc(CNCC(O)(c2ccccc2)c2ccc(Cl)cc2)cc1 (stereo unspecified),–,–,–,–,–,–
CC1(C)OC(=O)C(=Cc2ccc(-c3ccc(S(N)(=O)=O)cc3)o2)C(=O)O1,–,2.0[inhibitor],–,–,–,2.0[inhibitor]
NC1=NC(c2ccccc2)N=C(Nc2ccccc2)N1 (stereo unspecified),–,–,·,–,–,–
COc1ccc(C(=O)Oc2cccc(/C=N/NC(N)=S)c2)cc1,45.2,–,–,–,–,–
SMILES,PREPL inh,MEKK2wt PB1 HTS,ATG4B inh,MEKK2 mut-MEK5,UBC13 polyUb,MEKK3 PB1 HTS
COc1ccc(C2CCCN2C(=S)Nc2ccccc2C)cc1OC (stereo unspecified),–,–,–,–,–,–
CC1Cc2cc(S(=O)(=O)N3CCC(C(N)=O)CC3)ccc2N1C(=O)C1CC1 (stereo unspecified),–,0.0[inhibitor],–,–,–,2.0[inhibitor]
Cc1ccc(NC(=S)N(CCCN2CCCC2)Cc2cccn2Cc2ccc(Cl)cc2)cc1C,–,228.0,–,74.0,–,–
Clc1cccc(N/N=C/c2ccc(N3CCOCC3)s2)c1,–,–,–,–,–,–
N#Cc1c(N)sc(=S)c2c1CCN(Cc1ccccc1)C2,73.6,–,·,–,–,–
Cc1cc(C)c(OCC(O)CN2CCN(c3ccccn3)CC2)c(C)c1 (stereo unspecified),–,-8.0,–,–,–,–
O=C(O)c1ccccc1C(=O)NNc1cccc(Cl)n1,–,–,–,–,–,–
O=C1OCc2ccc([N+](=O)[O-])cc21,·,·,–,·,·,·
Cc1cc(C)c(NC(=O)C2CCCN2CCOC(=O)c2cccc([N+](=O)[O-])c2)c(C)c1 (stereo unspecified),–,–,–,–,–,–
